Experimental data from PubChem BioAssay (NCATS).
Inconclusive results are not listed. A number with no mark means an inactive call. Active and inactive are the calls of the source. The call rests on the fitted dose curve; in most records, active means well fitted inhibition curve with a large enough effect; inconclusive means small, poorly fitted or top-dose-only effect; inactive means flat fitted curve, though single readings scatter.

Test system: MCC-26
Test: qHTS assay to identify novel small-molecules to repurpose for Merkel cell carcinoma treatment (AID 1296009); further: nearly all actives have a fitted effect of over 60% in size
Conditions: MCC and control cell lines, CellTiter-Glo viability, 72 h; series mostly up to 46 µM; activity change, negative = cytotoxicity: at the top concentration
From the text: MCC is a rare and aggressive neuroendocrine skin cancer with limited treatment options. Approximately 80% of MCCs have the Merkel cell polyomavirus (MCPyV) DNA integrated into the host genome (virus-positive: VP-MCC) and viral oncogenes drive oncogenesis. The remaining MCCs are virus-negative (VN-MCC) and are caused by UV mutagenesis. To identify novel treatments for VP-MCC and/or VN-MCC we screened three VP-MCC cell lines (WAGA, MKL-1, MKL-2), three VN-MCC cell lines (MCC-13, MCC-26, UISO), and four immortalized, non-transformed control cell lines (HaCaT, HEK293T, CRL7250, NIH-3T3) against ~2,400 compounds in the NCGC Pharmaceutical Collection (NPC) and ~1,900 compounds in the Mechanism Interrogation PlatE (MiPE). Using cell viability as a readout (CellTiter-Glo assay) we found both overlapping and distinct drugs that can be repurposed for the treatment of VP-MCC and VN-MCC.
A high-throughput screen was conducted in 1536-well white flat bottom plates (Corning) on a Kalypsys robotic system. Cell lines WAGA, MKL-1, MKL-2, MCC-13, MCC-26, UISO, HaCaT, HEK293T, CRL7250, and NIH-3T3 were screened against 2 small molecule annotated drug libraries NPC and MIPE in dose response (8 and 11 pt. respectively) measuring cell viability after 72 hours of incubation. […] A 1,536 pintool (Kalypsys) was used to transfer 23 nL of compound in DMSO to the 1,536-well assay plates. After 72 hr incubation at 37 degree celsius, 2.5 uL of CellTiter-Glo (Promega) was dispensed into each well using a BiorapTR. Plates were incubated at room temperature for 10 min, transferred to a ViewLux (PerkinElmer) and the luminescence was recorded using an exposure time of 2 seconds. Relative luminescence units (RLUs) were normalized to in-plate controls (no cells as a positive (cytotoxicity) control, DMSO as negative control) and the normalized data was processed using NCATS in-house software.
On the % scale 0 is the no-effect control and ±100 the full control effect; potency means the concentration at half of the fitted maximal effect.

Structure (SMILES)	Potency	activity change, negative = cytotoxicity [%]
COc1cccc2c1C(=O)c1c(O)c3c(c(O)c1C2=O)C[C@@](O)(C(=O)CO)C[C@@H]3O[C@H]1C[C@H](N)[C@@H](O)[C@H](C)O1	2.35 µM (active)	
CC(=O)O[C@H]1C[C@@H]2CC[C@H]3[C@H]4C[C@H]([N+]5(C)CCCCC5)[C@@H](OC(C)=O)[C@@]4(C)CC[C@@H]3[C@@]2(C)C[C@H]1N1CCCCC1		0.895
CC(C)(O)Cn1c(NC(=O)c2ccc(-c3cn[nH]c3)s2)nc2cc(CN3CCOCC3)ccc21	4.69 µM (active)	
C[C@H](CCC(=O)O)[C@H]1CCC2C3C[C@H](O)[C@@H]4C[C@H](O)CC[C@]4(C)C3CC[C@@]21C (stereo not given in full)		-2.71
C[C@H](NC(=O)Cc1cc(F)cc(F)c1)C(=O)N[C@H](C(=O)OC(C)(C)C)c1ccccc1		-6
O=C(CN1C(=O)C2(CCCC2)NC[C@H]1c1cc(F)cc(F)c1)Nc1ccc2c(c1)C[C@@]1(C2)C(=O)Nc2ncccc21		2.96
CC(Cc1ccc(O)c(O)c1)(NN)C(=O)O (stereo not given)		2.89
COc1cc(C)c(C=CC(C)=CC=CC(C)=CC(=O)O)c(C)c1C		-10.4
C[C@H]1C[C@H]2[C@@H]3CCC4=CC(=O)C=C[C@]4(C)[C@@H]3C(=O)C[C@]2(C)[C@@]1(O)C(=O)CO		-8.36
COc1cc2ncnc(Nc3cccc(Br)c3)c2cc1OC		-19.6
O=C(C=CC#Cc1cccc(NS(=O)(=O)c2ccccc2)c1)NO	18.7 µM (active)	
COc1ccc(CCC(=O)c2c(O)cc(O[C@@H]3O[C@H](CO)[C@@H](O)[C@H](O)[C@@H]3O[C@@H]3O[C@@H](C)[C@H](O)[C@@H](O)[C@@H]3O)cc2O)cc1O		-12.1
NC[C@H]1O[C@H](O[C@H]2[C@@H](O)[C@@H](O[C@H]3O[C@H](CO)[C@@H](O)[C@H](N)[C@@H]3O)[C@H](N)C[C@@H]2N)[C@H](N)C[C@H]1O		1.46
Cc1nc(NC(=O)N2CCC[C@@H]2C(N)=O)sc1-c1ccnc(C(C)(C)C(F)(F)F)c1		-27.6
C[C@H](NCc1ccc(OCc2cccc(F)c2)cc1)C(N)=O	20.9 µM (active)	
CCS(=O)(=O)Nc1ccc2[nH]c(O)c(C(=Nc3ccc(CN4CCCCC4)cc3)c3ccccc3)c2c1	1.48 µM (active)	
Cc1ccc(-n2[nH]c(C)c(N=Nc3cccc(-c4cccc(C(=O)O)c4)c3O)c2=O)cc1C		-20.1
C[C@](Cc1c[nH]c2ccccc12)(NC(=O)OC1C2CC3CC(C2)CC1C3)C(=O)NC[C@H](NC(=O)CCC(=O)O)c1ccccc1 (stereo not given in full)		-1.22
CCOC(=O)[C@H](CCc1ccccc1)N[C@@H](C)C(=O)N1[C@@H](C(=O)O)C[C@H]2CCC[C@@H]21		-10.3
COc1cc(C[C@@H](CO)[C@H](CO)Cc2ccc(O)c(OC)c2)ccc1O		-1.73

Structure (SMILES)	Potency	activity change, negative = cytotoxicity [%]
N#CC(=C(O)c1ccc(Cl)cc1Cl)c1nc2cc(Cl)ccc2c(=O)[nH]1		-4.73
CC(=O)N[C@@H]1[C@H](O[C@@H]2c3ccc(c(Cl)c3)Oc3cc4cc(c3O[C@H]3O[C@H](CO)[C@@H](O)[C@H](O)[C@H]3NC(=O)CCCCCCCC(C)C)Oc3ccc(cc3Cl)C[C@H]3NC(=O)[C@H](N)c5ccc(O)c(c5)Oc5cc(O)cc(c5)[C@H](NC3=O)C(=O)N[C@H]4C(=O)N[C@H]3C(=O)N[C@@H]2C(=O)N[C@@H](C(=O)O)c2cc(O)cc(O[C@H]4O[C@H](CO)[C@@H](O)[C@H](O)[C@H]4O)c2-c2cc3ccc2O)O[C@H](CO)[C@@H](O)[C@@H]1O		-0.742
CC(=O)OC[C@@H]1O[C@@H](n2ccc(=O)[nH]c2=O)[C@H](OC(C)=O)[C@H]1OC(C)=O		-18.3
C[C@]12C=CC(=O)N[C@@H]1CC[C@H]1[C@H]3CC[C@@H](C(=O)Nc4cc(C(F)(F)F)ccc4C(F)(F)F)[C@@]3(C)CC[C@@H]12		-1.33
O=C1CSC(=O)N1C(CCc1ccncc1)COc1ccc(-c2cccc([N+](=O)[O-])c2)cc1 (stereo not given)		-4.64
Cc1noc(-c2ccc(CSCCC(=O)O)cc2)c1NC(=O)OC(C)c1ccccc1Cl (stereo not given)		-1.51
CCCCC(=O)O[C@]1(C(=O)CO)[C@@H](C)C[C@H]2[C@@H]3CCC4=CC(=O)C=C[C@]4(C)[C@@]3(F)[C@@H](O)C[C@@]21C		-10.1
CCCCCCCCCCCC(CC1OC(=O)C1CCCCCC)OC(=O)C(CC(C)C)NC=O (stereo not given)		-9.66
NC(=O)N1CCC(CC(=O)N2CCC([C@H]3c4ncc(Br)cc4CCc4cc(Cl)cc(Br)c43)CC2)CC1		-7.68
O=C1c2cccc(O)c2C(=O)c2c(O)cc(CO)cc21		-21.2
COc1ccc(C(C)=O)c(O)c1		3.37
C#CCC(Cc1cnc2nc(N)nc(N)c2n1)c1ccc(C(=O)N[C@@H](CCC(=O)O)C(=O)O)cc1 (stereo not given in full)		-7.69
CN(C)CC[C@H](c1ccc(Cl)cc1)c1ccccn1		-3.06
C[C@@H]1C(=O)O[C@H]2CC34[C@H]5C[C@@H](C(C)(C)C)C36[C@H](OC(=O)[C@@H]6O)O[C@@]4(C(=O)O5)[C@]21O (stereo not given in full)		-2.75
CC(C)[C@H](CO)Nc1nc(Nc2cccc(Cl)c2)c2ncn(C(C)C)c2n1		-22.1
C[C@H]1COc2c(N3CCN(C)CC3)c(F)cc3c(=O)c(C(=O)O)cn1c23		0.222
COc1cc(OC)c(NC(=O)Nc2cc(C)on2)cc1Cl		-8.64
CCCCCCCCCCCCCCCC(=O)OC[C@@H](NC(=O)C(Cl)Cl)[C@H](O)c1ccc([N+](=O)[O-])cc1		-2.1
c1cc(CN2CCCNCCNCCCNCC2)ccc1CN1CCCNCCNCCCNCC1		-5.7
Cc1cc(Nc2ncc3c(n2)N(C)C(=O)N(c2cc(NC(=O)c4cccc(C(F)(F)F)c4)ccc2C)C3)n(C)n1	1.18 µM (active)	
